PubChem BioAssay

Assay: probe aEGFR binding to arrayed compounds – biochemical, biotinylated probe, 635/667 nm fluorescence, primary screen (AID 1097);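 further: probe is a biotinylated anti-EGFR antibody binding compounds printed on slides; score combines fluorescence near 667 nm and signal to noise of each spot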
Settings: small-molecule microarray, higher = more signal

Structure (SMILES)	composite z-score
C[C@]1(C(=O)NCCN2CCOCC2)c2ccccc2C(=O)N(Cc2ccc(OC(F)(F)F)cc2)[C@H]1c1ccc(CO)cc1	-0.213
[N-]=[N+]=Nc1ccccc1[C@@H]1OC(c2ccc(OCCCO)cc2)=N[C@]1(CCS(=O)(=O)c1ccccc1)C(=O)NCCN1CCOCC1	0.354
CC(C)CN1C(=O)[C@@]2(Cc3ccccc31)c1ccccc1C(=O)N(Cc1ccccc1C(F)(F)F)[C@H]2c1ccc(CO)cc1	-0.187
C=CC[C@]1(C(=O)N(C)C)N=C(c2ccc(OCCCO)cc2)O[C@H]1c1ccccc1N=[N+]=[N-]	0.0651
COc1cc2c(cc1OC)CN(C(=O)[C@H]1[C@@H]3C(=O)O[C@@H](c4ccccc4)[C@@H](c4ccccc4)N3[C@@H](c3ccc(OCCO)cc3)[C@]13C(=O)Nc1ccc(C#CC4(O)CCCCCC4)cc13)CC2	0.678
COCCCNC(=O)[C@@H]1c2ccccc2C(=O)N(Cc2ccccc2C(F)(F)F)[C@H]1c1ccc(CO)cc1	-0.0146
C=CC[C@]12N=C(c3ccc(OCCCO)cc3)O[C@H]1c1ccccc1N(C)C2=O	0.0488
CCCC[C@@H]1C[C@H]1[C@@H](NC(=O)c1cccnc1)c1ccc(-c2ccccc2)cc1	-0.345
C[C@@H]1ON(c2ccc(C(=O)OC(C)(C)C)cc2)[C@H](c2ccc(Br)cc2)[C@H]1C(=O)N1C(=O)OC[C@H]1Cc1ccccc1	0.0338
CC(C)CCC[C@@H](C)[C@H]1CC[C@@]2(C)C3=C(CC[C@]12C)[C@@]1(C)CC[C@H](OC(=O)c2ccc(Br)cc2)C(C)(C)C1CC3 (stereo partly specified)	-0.0333
COc1cc2c(cc1O)C(C)N(Cc1cc3c(cc1Br)OCO3)CC2 (stereo unspecified)	-0.0594
COc1c(C)cc(-c2cc3c(c(Cc4ccccc4)n2)[Si](C(C)C)(C(C)C)OC3)cc1C	-0.0509
CN(C)CCCN1C(=O)[C@@]2(c3ccc([N+](=O)[O-])cc3)CC(=O)N(CC34CC5CC(CC(C5)C3)C4)[C@@H]2c2ccc(CO)cc21	-0.12
CO[C@H]1O[C@H](CO)[C@@H](OC(=O)Nc2ccc(C(F)(F)F)cc2)[C@H](OC(=O)Nc2ccc3c(c2)OCO3)[C@H]1OC(=O)Nc1ccc2c(c1)OCO2	0.104
NC(=O)NCC#Cc1ccc2c(c1)[C@]1(C(=O)N2)[C@H](C(=O)Nc2nc3ccccc3s2)[C@H]2C(=O)O[C@H](c3ccccc3)[C@H](c3ccccc3)N2[C@@H]1c1ccc(O)cc1	-0.0701
COCCOC(=O)N1C(=O)[C@@]2(c3cc(C#CC4(O)CCCCCC4)ccc31)[C@H](C(=O)N1CCCCCCC1)[C@H]1C(=O)O[C@H](c3ccccc3)[C@H](c3ccccc3)N1[C@@H]2c1ccc(OCCO)cc1	0.757
COC(=O)[C@@]1(Cc2ccccc2)[C@H]2c3cc(C(=O)N4CCCC4)[nH]c3C[C@H]2CN1C(=O)c1ccccc1	-0.122
CCOC(=O)[C@H]1C/C=C/C[C@H](C(=O)OCC)C(=O)O[C@H]2[C@@H](OC)O[C@H](CO)[C@@H](OC(=O)CCc3ccccc3)[C@@H]2OC1=O	-0.314

Structure (SMILES)	composite z-score
Cc1ccc(F)cc1S(=O)(=O)N[C@@H]1CCN(Cc2ccc(OC(C)C)cc2)C1	-0.273
COCCOC(=O)N1C(=O)[C@@]2(c3cc(C#CC4=CCCCC4)ccc31)[C@H](C(=O)N1CCN(c3ncccn3)CC1)[C@H]1C(=O)O[C@H](c3ccccc3)[C@H](c3ccccc3)N1[C@@H]2c1ccc(O)cc1	0.0891
COC(=O)C1(Cc2ccccc2)C=C2C(=C(C(C)C)C(=O)C2C)CN1 (stereo unspecified)	0.156
O=C1O[C@H](c2ccccc2)[C@H](c2ccccc2)N2[C@H]1[C@@H](C(=O)O)[C@]1(C(=O)Nc3ccccc31)[C@H]2c1ccc(O)cc1	-0.257
COc1ccc(NC(=O)O[C@H]2[C@H](OC(=O)Nc3ccc4c(c3)OCO4)[C@@H](OC(=O)Nc3ccc4c(c3)OCO4)[C@@H](OC)O[C@@H]2CO)cc1	-0.0953
COc1c(C)cc(-c2cc3c(c(-c4ccccc4)n2)[Si](C(C)C)(C(C)C)OC3)cc1C	-0.0262
C[C@@H](OCc1ccccc1)C1NC(=O)[C@@]23C(=O)N[C@@H](Cc4ccccc4)C2[C@H](C)[C@@]2(C)O[C@H]2C3/C=C/C/C=C\CNC(=O)CNC1=O (stereo partly specified)	-0.24
COc1ccc([Si](C)(C)[C@@H]2[C@@H](CC(=O)N3CCC[C@H]3CO)O[C@]3(C(=O)N(Cc4ccc(N5C(=O)c6cccc7cccc5c67)cc4)c4ccccc43)[C@H]2C)cc1	-0.129
CC1CC/C=C\[C@H]2OC34C=CCN(c5ccc6ccccc6c5)C(=O)[C@H]3N(C(CO)C(C)C)C(=O)[C@@H]4C2C(=O)O1 (stereo partly specified)	-0.126
COCCOC(=O)N1C(=O)[C@@]2(c3cc(C#CCC(C(=O)OC)C(=O)OC)ccc31)[C@H](c1ccc(OCCO)cc1)N1[C@H](c3ccccc3)[C@H](c3ccccc3)OC(=O)[C@H]1[C@@H]2C(=O)N1CCN(c2ncccn2)CC1	0.0397
CCOC(=O)[C@H]1C/C=C/C[C@H](C(=O)OCC)C(=O)O[C@H]2[C@@H](OC)O[C@H](CO)[C@@H](OC(=O)Nc3ccc(OC)cc3)[C@@H]2OC1=O	-0.0737
O=C1O[C@@H](c2ccccc2)[C@@H](c2ccccc2)N2[C@@H](c3ccc(O)cc3)[C@]3(C(=O)Nc4ccc(C#CC5=CCCCC5)cc43)[C@@H](C(=O)N3CCN(c4ncccn4)CC3)[C@H]12	-0.115
CCCCN1CC=CC23O[C@@H]4/C=C\CCC(C)OC(=O)C4[C@H]2C(=O)N(CCCCCCO)[C@@H]3C1=O (stereo partly specified)	-0.313
CCOC(=O)C[C@H]1[C@H](OC(=O)c2ccc(-c3ccccc3)cc2)[C@@H](NC(=O)c2ccc3ccccc3n2)c2cc(OCCCO)ccc2N1C(=O)c1ccccc1	0.0026
COc1ccc(NN2C(C(O)c3ccccn3)C=CC3C(=O)N(C4CCCCC4)C(=O)C32)cc1 (stereo unspecified)	0.134
COc1cc(OC)c(C(O)C2C=CC3C(=O)N(c4ccccc4)C(=O)C3N2Nc2ccc(C#N)cc2)cc1Br (stereo unspecified)	0.621
COc1ccc([Si](C)(C)[C@H]2[C@H](CCn3cc([C@H](O)c4ccccc4)nn3)O[C@@]3(C(=O)N(Cc4ccc(N5CCOC5=O)cc4)c4ccccc43)[C@@H]2C)cc1	-0.227
CCCCC(CC)C(O)C1C=CC2C(=O)N(c3ccccc3)C(=O)C2N1Nc1ccc([N+](=O)[O-])cc1 (stereo unspecified)	0.11
